Source: PubChem BioAssay (NCATS)
Values without a mark were called inactive. Records with an inconclusive call do not appear. Active and inactive are the calls of the source. Unless noted, the call rests on the fitted dose curve; in most records, active means well fitted curve in either direction with a large enough effect (not every such curve was filed as active); inconclusive means small, poorly fitted or top-dose-only effect, or another doubt; inactive means flat fitted curve, though single readings scatter.

Tests used:
[1] = molecular target: Lysosomal acid glucosylceramidase (Homo sapiens) (UniProt P04062); assay: Glucocerebrosidase-p2 (AID 348; in the data active means potency below about 10 µM; further: potency means the concentration at half of the fitted maximal effect); conditions: purified GBA, blue fluorogenic substrate, 40 min
Lysosomal acid glucosylceramidase (Homo sapiens), sequence (P04062 whole entry, looked up): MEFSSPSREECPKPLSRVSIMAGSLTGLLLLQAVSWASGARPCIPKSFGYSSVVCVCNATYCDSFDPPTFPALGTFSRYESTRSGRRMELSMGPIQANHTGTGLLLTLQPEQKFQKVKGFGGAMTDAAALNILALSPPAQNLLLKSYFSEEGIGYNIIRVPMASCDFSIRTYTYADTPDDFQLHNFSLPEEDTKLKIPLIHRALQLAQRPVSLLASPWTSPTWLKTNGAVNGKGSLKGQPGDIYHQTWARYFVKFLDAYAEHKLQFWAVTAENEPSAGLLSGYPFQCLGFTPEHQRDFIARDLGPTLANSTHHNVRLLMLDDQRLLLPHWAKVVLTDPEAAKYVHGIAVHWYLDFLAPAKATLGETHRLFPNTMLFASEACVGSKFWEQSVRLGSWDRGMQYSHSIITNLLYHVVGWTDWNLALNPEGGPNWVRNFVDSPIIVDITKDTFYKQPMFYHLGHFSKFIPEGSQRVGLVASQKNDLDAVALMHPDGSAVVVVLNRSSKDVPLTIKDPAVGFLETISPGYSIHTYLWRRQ
Procedure, shortened: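 Compounds titrated from 0.6 nM upwards against 0.2 nM enzyme in pH 5.9 citric acid/KH2PO4, taurocholate, tween-20; blue fluorogenic substrate 80 uM, 40 min room temperature, stopped and read Ex 365/Em 440 for AC50.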

[2] = AP1 Signaling Pathway (AID 357); conditions: ME-180 AP-1-bla reporter, EGF-induced, beta-lactamase ratio, 5 h; at 7.69 µM (top of the series) unless noted; further: on the % scale 0 is the no-effect control and ±100 the full control effect
Procedure, shortened: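 ME-180 cells with beta-lactamase reporter under AP-1 response element, stimulated with EC50 EGF; compounds tested in titration series, 5 h at 37 °C. CCF4 substrate added 2.5 h at room temperature; 460/530 nm emission ratio gave %activity and AC50.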

[3] = molecular target: Cytochrome P450 1A2 (Homo sapiens) (UniProt P05177); assay: p450-cyp1a2 (AID 410; calls by dose curve; further: potency means the concentration at half of the fitted maximal effect;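 on activity change, negative = inhibition: -100% = full effect of reference inhibitor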); conditions: recombinant CYP1A2, luciferin-ME demethylation, luminescence; series mostly up to 11.4 µM
Cytochrome P450 1A2 (Homo sapiens), sequence (P05177 whole entry, looked up): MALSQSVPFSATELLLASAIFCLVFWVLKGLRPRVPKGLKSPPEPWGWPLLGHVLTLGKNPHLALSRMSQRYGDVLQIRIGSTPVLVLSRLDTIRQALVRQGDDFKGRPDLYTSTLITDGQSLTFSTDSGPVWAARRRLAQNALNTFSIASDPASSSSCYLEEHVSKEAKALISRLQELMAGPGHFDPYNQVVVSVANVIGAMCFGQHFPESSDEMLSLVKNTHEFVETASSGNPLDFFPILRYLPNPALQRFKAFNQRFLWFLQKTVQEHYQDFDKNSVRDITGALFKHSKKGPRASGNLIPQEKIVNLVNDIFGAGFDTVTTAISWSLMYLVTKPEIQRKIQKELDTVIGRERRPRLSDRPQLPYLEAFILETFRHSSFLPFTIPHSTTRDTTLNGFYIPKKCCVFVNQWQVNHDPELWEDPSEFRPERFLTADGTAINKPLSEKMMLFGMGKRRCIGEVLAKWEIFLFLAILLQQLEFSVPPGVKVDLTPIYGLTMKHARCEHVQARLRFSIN
Procedure, shortened: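 Human CYP1A2 (20nM) demethylated Luciferin-ME at its Km (100uM) in 100mM KPO4. After 10 min compound preincubation, NADPH regeneration ran the reaction 60 min at room temperature. Luciferin was read by luminescence, normalized to 57 uM furafylline.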

[4] = NFAT Signaling Pathway (AID 444); conditions: Jurkat NFAT-bla M1, carbachol, beta-lactamase ratio, 5 h; at 7.69 µM (top of the series) unless noted;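 further: carbachol stimulus at about its EC50 of 1 µM final; on the % scale 0 is the no-effect control and ±100 the full control effect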
Procedure, shortened: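 Jurkat cells carrying an NFAT-driven β-lactamase reporter and co-transfected muscarinic M1 receptor were treated with compound plus carbachol (1 uM final, an EC50 level) for 5 h at 37 °C. CCF4 loading followed for 1 h at RT; 460/530 nm ratio gave %activity.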

[5] = Stat Signaling Pathway (AID 446); conditions: ME-180 (cervical carcinoma) SIE beta-lactamase reporter, IL-6 stimulated, 5 h; at 7.69 µM (top of the series) unless noted;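 further: ME-180 cervical cancer cells given 40 pM IL-6 alongside compound; SIE-controlled beta-lactamase reporter measured as 460/530 nm FRET emission ratio; on the % scale 0 is the no-effect control and ±100 the full control effect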
Procedure, shortened: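 IL-6/STAT signaling read in ME-180 cells via an SIE beta-lactamase reporter. Stimulus was 40 pM IL-6 (its AC50) for 5 hrs, so both activation and inhibition register.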

[6] = molecular target: Glucocorticoid receptor (Homo sapiens) (UniProt P04150); assay: GR-GFP Redistribution (AID 450;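 active means compounds whose dose series gives a full or clear partial fitted curve of increased nuclear translocation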; further: potency means the concentration at half of the fitted maximal effect); conditions: U2OS GR-GFP nuclear translocation, laser cytometry, 2 h
Glucocorticoid receptor (Homo sapiens), sequence (P04150 whole entry, looked up, the tested form may be a part): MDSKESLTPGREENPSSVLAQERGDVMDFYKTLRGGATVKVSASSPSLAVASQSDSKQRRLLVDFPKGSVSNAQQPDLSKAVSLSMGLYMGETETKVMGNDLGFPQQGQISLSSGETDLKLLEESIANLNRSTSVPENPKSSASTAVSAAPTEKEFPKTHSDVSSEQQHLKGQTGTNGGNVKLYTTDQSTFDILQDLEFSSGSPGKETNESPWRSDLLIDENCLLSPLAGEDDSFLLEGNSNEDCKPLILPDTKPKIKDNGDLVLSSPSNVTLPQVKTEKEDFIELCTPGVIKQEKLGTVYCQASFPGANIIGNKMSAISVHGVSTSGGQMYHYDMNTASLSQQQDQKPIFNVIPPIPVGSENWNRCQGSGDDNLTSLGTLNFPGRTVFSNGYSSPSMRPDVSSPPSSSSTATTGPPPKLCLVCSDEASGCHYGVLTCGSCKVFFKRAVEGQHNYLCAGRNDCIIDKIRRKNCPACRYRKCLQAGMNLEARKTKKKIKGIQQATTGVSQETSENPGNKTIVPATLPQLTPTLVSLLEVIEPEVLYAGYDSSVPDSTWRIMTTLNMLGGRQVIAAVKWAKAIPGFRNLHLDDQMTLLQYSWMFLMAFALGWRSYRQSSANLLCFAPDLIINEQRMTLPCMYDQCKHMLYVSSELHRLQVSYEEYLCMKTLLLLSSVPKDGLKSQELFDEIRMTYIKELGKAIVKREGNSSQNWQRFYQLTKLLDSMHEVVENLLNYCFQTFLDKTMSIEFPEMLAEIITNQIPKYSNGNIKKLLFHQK

[7] = molecular target: Mitogen-activated protein kinase 10 (Mus musculus) (UniProt Q61831); assay: JNK3 AlphaScreen Assay (AID 530); conditions: JNK3 lysate, c-Jun phosphorylation; series mostly up to 11.4 µM;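 further: kinase came from lysate of stimulated human HepG2 cells; signal reports phosphorylation of biotinylated GST-cJun 1-79 at Ser73 with 10 µM ATP; on the % scale 0 is the no-effect control and ±100 the full control effect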
Procedure, shortened: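 JNK3 came from HepG2 lysates pre-activated with IL-1beta and TNF-alpha and phosphorylated biotinylated GST-cJun (1-79) at 10 uM ATP, pH 7.6, room temperature. Compounds were titrated. AlphaScreen signal used anti-phospho-cJun (Ser73) antibody.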

[8] = molecular target: 3',5'-cyclic-AMP phosphodiesterase 4B (Homo sapiens) (UniProt Q07343); assay: qHTS Assay for Inhibitors of PDE-IV (AID 607; active means well fitted activation curve with a large enough effect in the main read-out, with a control signal flat, not every such curve was filed as active; further: % of control where 0% means no effect); conditions: HEK293 ACTOne CNG channel cells, membrane potential fluorescence; series mostly up to 22.9 µM
3',5'-cyclic-AMP phosphodiesterase 4B (Homo sapiens), sequence (Q07343 whole entry, looked up): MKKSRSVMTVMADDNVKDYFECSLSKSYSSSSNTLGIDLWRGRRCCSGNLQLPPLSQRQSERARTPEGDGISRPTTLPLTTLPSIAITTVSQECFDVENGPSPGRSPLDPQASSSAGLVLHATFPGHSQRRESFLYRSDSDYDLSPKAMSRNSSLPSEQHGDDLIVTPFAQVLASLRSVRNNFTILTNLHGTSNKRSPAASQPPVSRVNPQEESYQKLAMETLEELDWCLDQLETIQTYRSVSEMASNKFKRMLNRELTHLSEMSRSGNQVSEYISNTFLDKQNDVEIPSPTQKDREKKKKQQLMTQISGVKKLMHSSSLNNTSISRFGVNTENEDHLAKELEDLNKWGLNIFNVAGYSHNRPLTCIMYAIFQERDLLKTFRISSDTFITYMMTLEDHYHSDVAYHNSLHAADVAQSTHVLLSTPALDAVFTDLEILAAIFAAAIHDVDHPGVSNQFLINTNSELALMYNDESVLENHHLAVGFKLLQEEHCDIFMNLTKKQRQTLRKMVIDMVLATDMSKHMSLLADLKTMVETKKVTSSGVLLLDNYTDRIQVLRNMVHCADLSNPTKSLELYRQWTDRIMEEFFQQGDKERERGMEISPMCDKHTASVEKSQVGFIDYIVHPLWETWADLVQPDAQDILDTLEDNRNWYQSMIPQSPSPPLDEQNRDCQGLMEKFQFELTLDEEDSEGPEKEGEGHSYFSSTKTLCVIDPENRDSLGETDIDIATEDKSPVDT
Procedure, shortened: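 Live HEK293 cells with a modified cyclic nucleotide-gated (CNG) channel report intracellular cAMP via membrane-potential dye fluorescence (ex 535/em 590 nm). Endogenous PDE-IV was targeted. Compounds were tested at up to 22.9 uM final; RO 20-1724 100 uM served as control.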

[9] = molecular target: Cytochrome P450 2C19 (Homo sapiens) (UniProt P33261); assay: qHTS Assay for Inhibitors and Substrates of Cytochrome P450 2C19 (AID 899; active means well fitted curve in the direction sought with a large enough effect; an effect the other way counts as inactive or inconclusive; further: nearly all actives have a fitted effect of over 60% in size; further: potency means the concentration at half of the fitted maximal effect); conditions: recombinant CYP2C19, luciferin-H EGE luminescence; series mostly up to 11.4 µM
Cytochrome P450 2C19 (Homo sapiens), sequence (P33261 whole entry, looked up): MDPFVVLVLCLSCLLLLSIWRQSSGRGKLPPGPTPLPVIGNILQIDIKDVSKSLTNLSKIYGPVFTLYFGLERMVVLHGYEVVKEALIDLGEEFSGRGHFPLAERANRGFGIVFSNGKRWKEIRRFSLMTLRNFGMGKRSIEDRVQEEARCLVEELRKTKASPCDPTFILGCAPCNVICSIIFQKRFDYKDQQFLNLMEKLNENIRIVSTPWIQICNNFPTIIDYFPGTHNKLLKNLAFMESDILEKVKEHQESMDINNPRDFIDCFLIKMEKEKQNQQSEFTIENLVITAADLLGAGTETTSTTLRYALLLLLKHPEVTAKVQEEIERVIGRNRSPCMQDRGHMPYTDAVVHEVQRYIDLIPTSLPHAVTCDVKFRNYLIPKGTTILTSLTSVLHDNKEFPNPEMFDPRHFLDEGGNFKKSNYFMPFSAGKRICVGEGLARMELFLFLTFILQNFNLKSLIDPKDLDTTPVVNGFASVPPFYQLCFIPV
Procedure, shortened: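 Human CYP2C19 (5nM) with Luciferin-H EGE at 10uM (its KM) in 50mM KPO4 was preincubated with compound for 10 min at 37C. NADPH regeneration started a 60 min 37C reaction. Luciferin was read by luminescence, normalized to 57uM ketoconazole.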

[10] = molecular target: Glucocorticoid receptor (Homo sapiens) (UniProt P04150); assay: GR-EFC Redistribution (AID 451; calls by dose curve; further: potency means the concentration at half of the fitted maximal effect); conditions: CHO-K1 GR-EFC translocation, beta-gal luminescence, 2 h
Procedure, shortened: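 CHO-K1 cells stably expressing nuclear-localized β-gal enzyme acceptor and GR fused C-terminally to the enzyme donor fragment; ligand-driven nuclear translocation restores β-gal by complementation. Compounds titrated up to 46 uM final, 2 h at 37 °C; luminescence read.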

[11] = molecular target: Cytochrome P450 2C9 (Homo sapiens) (UniProt P11712); assay: qHTS Assay for Inhibitors and Substrates of Cytochrome P450 2C9 (AID 883; active means well fitted curve in the direction sought with a large enough effect; an effect the other way counts as inactive or inconclusive; further: potency means the concentration at half of the fitted maximal effect; nearly all actives have a fitted effect of over 60% in size); conditions: recombinant CYP2C9, luciferin-H luminescence, 60 min; series mostly up to 11.4 µM
Cytochrome P450 2C9 (Homo sapiens), sequence (P11712 whole entry, looked up): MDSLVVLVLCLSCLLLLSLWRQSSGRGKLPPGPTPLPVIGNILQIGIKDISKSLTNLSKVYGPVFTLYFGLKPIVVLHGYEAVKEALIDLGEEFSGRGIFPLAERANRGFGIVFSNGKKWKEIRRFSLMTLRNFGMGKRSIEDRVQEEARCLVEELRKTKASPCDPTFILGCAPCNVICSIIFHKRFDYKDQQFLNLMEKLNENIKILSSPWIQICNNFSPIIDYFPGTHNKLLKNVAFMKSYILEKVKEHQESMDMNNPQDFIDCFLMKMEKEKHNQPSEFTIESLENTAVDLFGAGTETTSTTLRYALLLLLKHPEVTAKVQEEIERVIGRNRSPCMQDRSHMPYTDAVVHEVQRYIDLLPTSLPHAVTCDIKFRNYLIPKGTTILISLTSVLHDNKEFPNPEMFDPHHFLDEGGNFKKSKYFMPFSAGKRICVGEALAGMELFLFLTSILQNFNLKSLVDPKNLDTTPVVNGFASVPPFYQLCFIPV
Procedure, shortened: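 Human CYP2C9 (10nM) hydroxylated Luciferin-H (100uM, at its KM) to luciferin in 25mM KPO4. Compound was preincubated 10 min at 37C, then NADPH regeneration started a 60 min reaction at 37C. Luminescence was read after detection reagent, normalized to 57uM sulphaphenazole.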

[12] = molecular target: Cytochrome P450 3A4 (Homo sapiens) (UniProt P08684); assay: qHTS Assay for Inhibitors and Substrates of Cytochrome P450 3A4 (AID 884; active means well fitted curve in the direction sought with a large enough effect; an effect the other way counts as inactive or inconclusive; further: potency means the concentration at half of the fitted maximal effect; nearly all actives have a fitted effect of over 50% in size); conditions: recombinant CYP3A4, Luciferin-PPXE luminescence; series mostly up to 57.1 µM
Cytochrome P450 3A4 (Homo sapiens), sequence (P08684 whole entry, looked up): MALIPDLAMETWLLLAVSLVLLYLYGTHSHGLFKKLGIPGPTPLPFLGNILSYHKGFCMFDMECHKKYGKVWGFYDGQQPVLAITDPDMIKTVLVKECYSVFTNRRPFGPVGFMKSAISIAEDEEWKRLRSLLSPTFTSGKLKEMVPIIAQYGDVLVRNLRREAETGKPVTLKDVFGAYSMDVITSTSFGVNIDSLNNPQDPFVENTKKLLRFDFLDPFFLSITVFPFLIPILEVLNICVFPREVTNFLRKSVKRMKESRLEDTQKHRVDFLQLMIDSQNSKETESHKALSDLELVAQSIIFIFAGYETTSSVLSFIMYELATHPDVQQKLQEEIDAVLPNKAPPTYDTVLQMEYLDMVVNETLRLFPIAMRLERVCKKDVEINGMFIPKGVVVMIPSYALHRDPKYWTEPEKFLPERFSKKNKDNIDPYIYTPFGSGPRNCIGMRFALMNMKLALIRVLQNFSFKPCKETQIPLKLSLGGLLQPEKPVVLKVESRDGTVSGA
Procedure, shortened: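 20 nM human CYP3A4 with 25 uM Luciferin-PPXE (at KM) in 200 mM KPO4, preincubated 10 min with compound; NADPH regeneration started a 60 min RT reaction. Luciferin detected by luminescence, normalized to 57 uM ketoconazole as full inhibition.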

[13] = molecular target: Cytochrome P450 3A4 (Homo sapiens) (UniProt P08684); assay: qHTS Assay for Activators of Cytochrome P450 3A4 (AID 885; active means well fitted curve in the direction sought with a large enough effect; an effect the other way counts as inactive or inconclusive; further: nearly all actives have a fitted effect of over 65% in size); conditions: recombinant CYP3A4, Luciferin-PPXE luminescence, 60 min; series mostly up to 11.4 µM
Procedure, shortened: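 Quantitative HTS format: compounds preincubated with 20nM human CYP3A4 and Luciferin-PPXE substrate at KM, reaction started by NADPH regeneration, stopped after 60 min, luciferase luminescence read 20 min later.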

| Compound | Potency [1] [µM] | activity change, negative = inhibition [2] [%] | Potency [3] | activity change, negative = inhibition [4] [%] | activity, negative = inhibition [5] [%] | Potency [6] [µM] | Potency [7] | Potency [8] | Potency [9] | activity change, negative = inhibition [3] | Potency [10] [µM] | Potency [11] | Potency [12] | Potency [13] |
| --- | --- | --- | --- | --- | --- | --- | --- | --- | --- | --- | --- | --- | --- | --- |
| O=C1O[C@@H]([C@H](O)[C@H](O)[C@H](O)CO)[C@@H](O)[C@@H]1O | > 11.4 | 21.3 | inactive | 6.28 | -13.5 | > 46 | inactive | inactive | inactive |  |  |  |  |  |
| C[N+]1(C)CCc2cc(O)c(O)cc2[C@H]1Cc1ccc(O)c(O)c1 | > 11.4 | -2.63 |  | -9.29 | 6.76 |  | inactive | inactive |  | -12.1% [at 2.29 µM] | > 9.22 |  |  |  |
| c1cc(CSSCc2ccncc2)ccn1 | > 11.4 | -3.12 | 2 µM (active) | 12.2 | -6.55 | > 46 | inactive | inactive | 1.26 µM (active) |  |  | 1.58 µM (active) | 2.51 µM (active) | inactive |
| O=c1c(CCc2ccccc2)nc2cnc(Oc3cccc(Cl)c3)nc2n1C[C@H]1CCCO1 | > 11.4 | -27.5 | 3.98 µM (active) | -15.5 | -17.7 | > 9.22 |  |  |  |  | > 46 | 6.31 µM (active) | 0.501 µM (active) | inactive |
| O=C(CCCc1ccccn1)c1ccccc1 | > 11.4 | 4.82 | 5.01 µM (active) | 1.79 | 2.46 | > 46 | inactive | inactive |  |  |  |  |  |  |
| O=C(Nc1ccc(Nc2ccc3c(c2)C(=O)c2ccccc2C3=O)c2c1C(=O)c1ccccc1C2=O)c1ccccc1 | > 11.4 | -0.845 | 1.58 µM (active) | 18.6 | 13 | > 46 | inactive | inactive |  |  |  |  |  |  |
| COC(=O)N1CCC2(CCCN(Cc3cc(C(F)(F)F)cc(C(F)(F)F)c3)C2)CC1 | > 11.4 | 12 | inactive | 0.959 | -1.27 |  | inactive | inactive |  |  | > 46 |  |  |  |
| C/C(=N/NS(=O)(=O)c1ccc(C)cc1)P(=O)(O)O | > 11.4 | 1.2 | inactive | 7.41 | 6.08 |  | inactive | inactive |  |  | > 9.22 |  |  |  |
